Results on 38 molecules are retold here after PubChem BioAssay (Tox21).

Values joined by “and” are separate entries in the source; they are usually repeats but may differ in a detail not shown here. Equal values may be shown once. Results filed as inconclusive are left out. A call without a number means that no potency is given here. Where a structure was tested more than once in an assay, its records may differ in their call. Active and inactive are the calls of the source. The call rests on the fitted dose curve; in most records, active means well fitted activation curve with a large enough effect in the repeat runs; inconclusive means weak or mixed curves; inactive means flat fitted curve, though single readings scatter.
Potency means the concentration at half of the fitted maximal effect.

One test in a line: A CellTox Green Cytotoxicity Assay to monitor cytotoxicity in HEK293 cells - 32 hour (AID 1224881). Further: nearly all actives have a fitted effect of over 40% in size. The note with it: CellTox Green fluorescence; series mostly up to 76.8 µM. The gist of the method: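 Real-time, in one plate: 600 HEK293 cells/well with dead-cell DNA dye, pinned compound after 5 h, 37 C incubation over 40 h; viable cells give no appreciable fluorescence.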
For the molecule `CCN(CC)C(=S)[S-].CCN(CC)C(=S)[S-].[Zn+2]`, the Potency was 15.4 µM (active).
Same read-out and setting: the value for `N#CC(Cl)Cl` was “inactive”; that for `CN(C)C(=S)[S-].CN(C)C(=S)[S-].[Cu+2]` was 2.38 µM (active); that for `c1cc[c]([Sb]([c]2ccccc2)[c]2ccccc2)cc1` was “inactive”.
The same measure, in the same setting: the value for `Clc1ccc(COC(Cn2ccnc2)c2ccc(Cl)cc2Cl)cc1` (stereo unspecified) was 45.7 µM (active) and 54.7 µM (active) and inactive.
The same measure, in the same setting: the value for `Cc1cc(C)c(C2=C(OC(=O)CC(C)(C)C)C3(CCCC3)OC2=O)c(C)c1` was “inactive”; that for `CC(=O)[O-].CC(=O)[O-].[Hg+2]` was 7.76 µM (active).
Turning to `NC(=O)CCl`, the Potency entry is “inactive”.
The same measure, in the same setting: the value for `CCC(C)c1cc(C(C)(C)C)cc(-n2nc3ccccc3n2)c1O` (stereo unspecified) was “inactive”.
Same read-out and setting: in the case of `CCOc1cc(C(C)(C)C)ccc1C1COC(c2c(F)cccc2F)=N1` (stereo unspecified) it was “inactive”.
The same measure, in the same setting: in the case of `NC(=O)c1ccc(N)nc1` it was “inactive”.
With `Cc1cc(SCc2sc(-c3ccc(C(F)(F)F)c(F)c3)nc2C)ccc1OCC(=O)O`, the Potency entry was “inactive”.
`COc1ccc(OC)c(CC(C)N)c1` (stereo unspecified): the Potency entry was “inactive”.
Same read-out and setting: in the case of `Cc1cc(C(F)(C(F)(F)F)C(F)(F)F)ccc1NC(=O)c1cccc(I)c1C(=O)NC(C)(C)CS(C)(=O)=O` it was “inactive”; in that of `[Cd+2].[Cl-].[Cl-]`, 44 µM (active) and 15.5 µM (active); in that of `CCOP(=S)(OCC)SCCS(=O)(=O)CC`, “inactive”.
The same measure, in the same setting: in the case of `CC(C)(COCC1CO1)COCC1CO1` (stereo unspecified) it was “inactive”.
On the same count and under the same terms, the value for `C=COCCCl` was “inactive”; that for `Cc1ccc(C(=O)Cl)cc1` was “inactive”; that for `CCCCCCCCCBr` was “inactive”.
For `CC(=O)Nc1ccc2c(c1)Cc1ccccc1-2`, the Potency result was “inactive”.
Still for that read-out and setting: the value for `CC(C)N1C(=O)N(c2ccccc2)CSC1=NC(C)(C)C` was “inactive”; that for `C=CC(=O)OCC(COC(=O)C=C)(COC(=O)C=C)COC(=O)C=C` was 27.5 µM (active); that for `[CH3][Hg][Cl]` was 7.74 µM (active).
On to `Nc1ccc([N+](=O)[O-])cc1Cl`, for which the Potency entry was “inactive”.
For the molecule `O=C(CCl)C(Cl)Cl`, the Potency was 27.8 µM (active).
The same measure, in the same setting: in the case of `CCCCN(CCCC)C(=S)[S-].CCCCN(CCCC)C(=S)[S-].[Zn+2]` it was 19.5 µM (active); in that of `CCOCCOC(C)=O`, “inactive”.
Same read-out and setting: in the case of `[Cl][Sn]([c]1ccccc1)([c]1ccccc1)[c]1ccccc1` it was 1.65 µM (active); in that of `CCCCCCCCCCCCCCCC[N+](C)(C)C`, 23.7 µM (active) and 43.6 µM (active) and 23.9 µM (active).
With `N#CSCSC#N`, the Potency was 43.2 µM (active).
In the case of `C[C@]12Cc3nonc3C[C@@H]1CC[C@@H]1[C@@H]2CC[C@@]2(C)[C@H]1CC[C@]2(C)O`, the Potency result was “inactive”.
On the same count and under the same terms, the value for `ClC(Cl)=C(Cl)Cl` was “inactive”.
On the same count and under the same terms, the value for `C[As+](C)(C)CC(=O)[O-]` was “inactive”; that for `COP(N)(=S)OC` was “inactive”.
Same read-out and setting: the value for `ClC1=C(Cl)[C@]2(Cl)[C@@H]3[C@@H](Cl)[C@@H](Cl)C[C@@H]3[C@@]1(Cl)C2(Cl)Cl` was “inactive”; that for `FC(Cl)(Cl)Cl` was “inactive”; that for `Cl/C=C\CCl` was “inactive”.

The next test can be described thus: A CellTox Green Cytotoxicity Assay to monitor cytotoxicity in HepG2 cells - 0 hour (AID 1224882). Further: nearly all actives have a fitted effect of over 35% in size. The note with it: CellTox Green fluorescence; series mostly up to 76.8 µM. The gist of the method:
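Cytotoxicity was tracked as dead-cell DNA fluorescence in HepG2 cells treated with test compounds at 37 C; each time-point value comes from one kinetic series spanning 0, 8, 16, 24, 32 and 40 h.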
As for `CCN(CC)C(=S)[S-].CCN(CC)C(=S)[S-].[Zn+2]`, the Potency result is “inactive”.
Still for that read-out and setting: the value for `N#CC(Cl)Cl` was 1.51 µM (active).
Consider `CN(C)C(=S)[S-].CN(C)C(=S)[S-].[Cu+2]`, for which the cytotoxicity is 0.299% [at 15.8 µM] (inactive).
For `c1cc[c]([Sb]([c]2ccccc2)[c]2ccccc2)cc1`, the Potency result is “inactive”.
On the same count and under the same terms, in the case of `Clc1ccc(COC(Cn2ccnc2)c2ccc(Cl)cc2Cl)cc1` (stereo unspecified) it was “inactive”.
Still for that read-out and setting: the value for `Cc1cc(C)c(C2=C(OC(=O)CC(C)(C)C)C3(CCCC3)OC2=O)c(C)c1` was “inactive”; that for `CC(=O)[O-].CC(=O)[O-].[Hg+2]` was “inactive”.
Still for that read-out and setting: the value for `NC(=O)CCl` was “inactive”; that for `CCC(C)c1cc(C(C)(C)C)cc(-n2nc3ccccc3n2)c1O` (stereo unspecified) was “inactive”; that for `CCOc1cc(C(C)(C)C)ccc1C1COC(c2c(F)cccc2F)=N1` (stereo unspecified) was “inactive”.
As to `NC(=O)c1ccc(N)nc1`, the Potency entry is “inactive”.
The same measure, in the same setting: the value for `Cc1cc(SCc2sc(-c3ccc(C(F)(F)F)c(F)c3)nc2C)ccc1OCC(=O)O` was “inactive”.
Still for that read-out and setting: in the case of `COc1ccc(OC)c(CC(C)N)c1` (stereo unspecified) it was “inactive”; in that of `Cc1cc(C(F)(C(F)(F)F)C(F)(F)F)ccc1NC(=O)c1cccc(I)c1C(=O)NC(C)(C)CS(C)(=O)=O`, “inactive”.
Still for that read-out and setting: the value for `[Cd+2].[Cl-].[Cl-]` was “inactive”; that for `CCOP(=S)(OCC)SCCS(=O)(=O)CC` was “inactive”; that for `CC(C)(COCC1CO1)COCC1CO1` (stereo unspecified) was “inactive”.
For the molecule `C=COCCCl`, the Potency result was “inactive”.
With `Cc1ccc(C(=O)Cl)cc1`, the Potency entry is “inactive”.
The same measure, in the same setting: the value for `CCCCCCCCCBr` was “inactive”.
As to `CC(=O)Nc1ccc2c(c1)Cc1ccccc1-2`, the Potency entry was “inactive”.
Still for that read-out and setting: the value for `CC(C)N1C(=O)N(c2ccccc2)CSC1=NC(C)(C)C` was “inactive”.
Same read-out and setting: in the case of `C=CC(=O)OCC(COC(=O)C=C)(COC(=O)C=C)COC(=O)C=C` it was “inactive”; in that of `[CH3][Hg][Cl]`, “inactive”; in that of `Nc1ccc([N+](=O)[O-])cc1Cl`, “inactive”.
On the same count and under the same terms, in the case of `O=C(CCl)C(Cl)Cl` it was “inactive”; in that of `CCCCN(CCCC)C(=S)[S-].CCCCN(CCCC)C(=S)[S-].[Zn+2]`, “inactive”; in that of `CCOCCOC(C)=O`, “inactive”.
For the molecule `[Cl][Sn]([c]1ccccc1)([c]1ccccc1)[c]1ccccc1`, the cytotoxicity is 7.07% [at 15.8 µM] (inactive).
With `CCCCCCCCCCCCCCCC[N+](C)(C)C`, the Potency entry is “inactive”.
Still for that read-out and setting: the value for `N#CSCSC#N` was “inactive”.
Same read-out and setting: the value for `C[C@]12Cc3nonc3C[C@@H]1CC[C@@H]1[C@@H]2CC[C@@]2(C)[C@H]1CC[C@]2(C)O` was “inactive”; that for `ClC(Cl)=C(Cl)Cl` was “inactive”.
Still for that read-out and setting: the value for `C[As+](C)(C)CC(=O)[O-]` was “inactive”; that for `COP(N)(=S)OC` was “inactive”; that for `ClC1=C(Cl)[C@]2(Cl)[C@@H]3[C@@H](Cl)[C@@H](Cl)C[C@@H]3[C@@]1(Cl)C2(Cl)Cl` was “inactive”.
Take `FC(Cl)(Cl)Cl`: the Potency entry was “inactive”.
As to `Cl/C=C\CCl`, the Potency result was “inactive”.
